How the values were obtained:
Test in all cases: PBM binding z-score (relative to random genomic background probes); higher = stronger binding; sequences stand for … in GC…GCGATTGACAGCGTAGAATGAAGG
[1] = tested on: RARb homodimer (NR concentration 270 nM)
Method in brief: (§1)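 Custom Agilent 4×180K protein-binding microarrays carried double-stranded probes. Their 34-nt variable regions held direct-repeat seeds, single-nucleotide variants, half-site ablations and random human genomic background sequences. Arrays were incubated 1 h with ligand-free nuclear receptor dimers in PBS pH 7.4, 2% milk, 0.02% Triton X-100, 1 mM DTT, 0.2 mg/mL BSA and 0.4 mg/ml salmon testes DNA. Antibodies against each partner (one per run) detected binding, and scanned fluorescence was regression-normalized. Binding z-scores use random background probes as reference.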

[2] = tested on: RARg:RXRa (NR concentration 270 nM, RXRa partner concentration 90 nM)
Method in brief: as §1

[3] = tested on: RARg homodimer (NR concentration 270 nM)
Method in brief: as §1

[4] = tested on: RXRa DBDmut IVT, anti-RXR (DBD mutation: RXRa K156A/R161A, NR concentration 90 nM)
Method in brief: as §1

[5] = tested on: RXRa homodimer (NR concentration 180 nM)
Method in brief: as §1

[6] = tested on: THRa:RXRa (NR concentration 90 nM, RXRa partner concentration 90 nM)
Method in brief: as §1

[7] = tested on: THRa homodimer (NR concentration 90 nM)
Method in brief: as §1

[8] = tested on: VDR homodimer (NR concentration 270 nM)
Method in brief: as §1

Sequence | PBM binding z-score [1] | PBM binding z-score [2] | PBM binding z-score [3] | PBM binding z-score [4] | PBM binding z-score [5] | PBM binding z-score [6] | PBM binding z-score [7] | PBM binding z-score [8]
TCTTGTAGCTCAATAGAGGTTAAGAAAGTGCGCT | 0.952 | 0.354 | 0.113 | 0.261 | 0.994 | 1.27 | -0.704 | -0.137
CGTCCAAGGTCAGAGATGTCAGTGAATGCCGAGT | 3.66 | 4.35 | 5.29 | 2.72 | 3.3 | 3.29 | 1.9 | 1.82
CCTACTGGGCCACGAAAGGTCATTGATTCAGTGA | 4.53 | 4.73 | 4.37 | 0.61 | 5.18 | 3.67 | 0.798 | 2.59
AGTCAAAGTTCATCTCGGTAACGTAAGATATGCT | 3.93 | 5.53 | 6.02 | 4.57 | 4.35 | 2.58 | -0.318 | 4.92
GTACCAAAGTGAATAGGTCGTTGATGAGTAGGCG | 0.226 | 0.205 | 0.383 | -0.282 | 0.584 | -0.048 | -0.733 | -0.0624
TCATATAGTTAAACAGGTGAAAGTCCGTAAGTTA | 0.84 | 0.464 | 0.347 | 1.57 | 1.04 | 0.679 | 0.485 | 0.667
TAGTCTAGGTCAGATCGGGCCAGTATACGCTATA | 2.21 | 2.72 | 3.51 | -0.14 | 1.39 | 4.26 | 0.664 | -0.0113

Source: the supplement of paper PMC6555819
